{
  "source": "the supplement of paper PMC6992640",
  "data": [
    {"tested_on": "HCI01 (cells of a triple-negative basal-like breast cancer xenograft)", "test": "cell viability of combination (% of vehicle); higher = less cytotoxic", "settings": "1 µM; 72 h; partner dose: 10 nM", "description": "(§1)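 PDX cells were treated for 72 h with each drug at 1 µM plus carfilzomib (10 nM; 100 nM for WHIM2). Luciferase viability is expressed as percent of vehicle.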", "values": [
      {"smiles": "COC(=O)NC(C(=O)N1CCCC1c1ncc(-c2ccc(-c3ccc(-c4cnc(C5CCCN5C(=O)C(NC(=O)OC)C(C)C)[nH]4)cc3)cc2)[nH]1)C(C)C", "note": "(stereo not given) + CC(C)C[C@H](NC(=O)[C@H](CCc1ccccc1)NC(=O)CN1CCOCC1)C(=O)N[C@@H](Cc1ccccc1)C(=O)N[C@@H](CC(C)C)C(=O)[C@@]1(C)CO1 [Carfilzomib]", "cell viability of combination": 70.8},
      {"smiles": "C#Cc1cccc(Nc2ncnc3cc(OCCOC)c(OCCOC)cc23)c1.Cl", "note": "[Erlotinib Hydrochloride] + CC(C)C[C@H](NC(=O)[C@H](CCc1ccccc1)NC(=O)CN1CCOCC1)C(=O)N[C@@H](Cc1ccccc1)C(=O)N[C@@H](CC(C)C)C(=O)[C@@]1(C)CO1 [Carfilzomib]", "cell viability of combination": 62.6},
      {"smiles": "CC(C)C(=O)OCC(=O)[C@@]12O[C@H](C3CCCCC3)O[C@@H]1C[C@H]1[C@@H]3CCC4=CC(=O)C=C[C@]4(C)[C@H]3[C@@H](O)C[C@@]12C", "note": "[Ciclesonide] + CC(C)C[C@H](NC(=O)[C@H](CCc1ccccc1)NC(=O)CN1CCOCC1)C(=O)N[C@@H](Cc1ccccc1)C(=O)N[C@@H](CC(C)C)C(=O)[C@@]1(C)CO1 [Carfilzomib]", "cell viability of combination": 108},
      {"smiles": "Cc1nc(NC(=O)N2CCCC2C(N)=O)sc1-c1ccnc(C(C)(C)C(F)(F)F)c1", "note": "(stereo not given) + CC(C)C[C@H](NC(=O)[C@H](CCc1ccccc1)NC(=O)CN1CCOCC1)C(=O)N[C@@H](Cc1ccccc1)C(=O)N[C@@H](CC(C)C)C(=O)[C@@]1(C)CO1 [Carfilzomib]", "cell viability of combination": 62.6},
      {"smiles": "Clc1ccc(COC(Cn2ccnc2)c2ccc(Cl)cc2Cl)c(Cl)c1.O=[N+]([O-])O", "note": "(stereo not given) [Miconazole Nitrate] + CC(C)C[C@H](NC(=O)[C@H](CCc1ccccc1)NC(=O)CN1CCOCC1)C(=O)N[C@@H](Cc1ccccc1)C(=O)N[C@@H](CC(C)C)C(=O)[C@@]1(C)CO1 [Carfilzomib]", "cell viability of combination": 87.1},
      {"smiles": "O=C(NC1CCN(CCCCC2(C(=O)NCC(F)(F)F)c3ccccc3-c3ccccc32)CC1)c1ccccc1-c1ccc(C(F)(F)F)cc1", "note": "[Lomitapide] + CC(C)C[C@H](NC(=O)[C@H](CCc1ccccc1)NC(=O)CN1CCOCC1)C(=O)N[C@@H](Cc1ccccc1)C(=O)N[C@@H](CC(C)C)C(=O)[C@@]1(C)CO1 [Carfilzomib]", "cell viability of combination": 84.9}
    ]},
    {"tested_on": "UCD52 (cells of a triple-negative basal-like breast cancer xenograft)", "test": "cell viability of combination (% of vehicle); higher = less cytotoxic", "settings": "1 µM; 72 h; partner dose: 10 nM", "description": "as §1", "values": [
      {"smiles": "CCCCc1oc2ccccc2c1C(=O)c1cc(I)c(OCCN(CC)CC)c(I)c1.Cl", "note": "[Amiodarone HCl] + CC(C)C[C@H](NC(=O)[C@H](CCc1ccccc1)NC(=O)CN1CCOCC1)C(=O)N[C@@H](Cc1ccccc1)C(=O)N[C@@H](CC(C)C)C(=O)[C@@]1(C)CO1 [Carfilzomib]", "cell viability of combination": 63.7},
      {"smiles": "COc1cc(C(=O)O)ccc1NC(=O)C1NC(CC(C)(C)C)C(C#N)(c2ccc(Cl)cc2F)C1c1cccc(Cl)c1F", "note": "(stereo not given) + CC(C)C[C@H](NC(=O)[C@H](CCc1ccccc1)NC(=O)CN1CCOCC1)C(=O)N[C@@H](Cc1ccccc1)C(=O)N[C@@H](CC(C)C)C(=O)[C@@]1(C)CO1 [Carfilzomib]", "cell viability of combination": 62.7},
      {"smiles": "CC(C)(C)NC(=O)C1CC2CCCCC2CN1CC(O)C(Cc1ccccc1)NC(=O)C(CC(N)=O)NC(=O)c1ccc2ccccc2n1.CS(=O)(=O)O", "note": "(stereo not given) [Saquinavir mesylate] + CC(C)C[C@H](NC(=O)[C@H](CCc1ccccc1)NC(=O)CN1CCOCC1)C(=O)N[C@@H](Cc1ccccc1)C(=O)N[C@@H](CC(C)C)C(=O)[C@@]1(C)CO1 [Carfilzomib]", "cell viability of combination": 60.2},
      {"smiles": "COc1ccccc1OCCNCC(O)COc1cccc2[nH]c3ccccc3c12", "note": "(stereo not given) [Carvedilol] + CC(C)C[C@H](NC(=O)[C@H](CCc1ccccc1)NC(=O)CN1CCOCC1)C(=O)N[C@@H](Cc1ccccc1)C(=O)N[C@@H](CC(C)C)C(=O)[C@@]1(C)CO1 [Carfilzomib]", "cell viability of combination": 61.4},
      {"smiles": "C=C1C(=CC=C2CCCC3(C)C2CCC3C(C)C=CC(C)C(C)C)CC(O)CC1O", "note": "(stereo not given) [Doxercalciferol] + CC(C)C[C@H](NC(=O)[C@H](CCc1ccccc1)NC(=O)CN1CCOCC1)C(=O)N[C@@H](Cc1ccccc1)C(=O)N[C@@H](CC(C)C)C(=O)[C@@]1(C)CO1 [Carfilzomib]", "cell viability of combination": 44},
      {"smiles": "COc1cc2nccc(Oc3ccc(NC(=O)C4(C(=O)Nc5ccc(F)cc5)CC4)cc3)c2cc1OC.O=C(O)CC(O)C(=O)O", "note": "[Cabozantinib malate (XL184)] + CC(C)C[C@H](NC(=O)[C@H](CCc1ccccc1)NC(=O)CN1CCOCC1)C(=O)N[C@@H](Cc1ccccc1)C(=O)N[C@@H](CC(C)C)C(=O)[C@@]1(C)CO1 [Carfilzomib]", "cell viability of combination": 57.2},
      {"smiles": "CC(C)C1=CC(=C2NNC(=O)N2c2ccc3c(ccn3C)c2)C(=O)C=C1O", "note": "[Ganetespib (STA-9090)] + CC(C)C[C@H](NC(=O)[C@H](CCc1ccccc1)NC(=O)CN1CCOCC1)C(=O)N[C@@H](Cc1ccccc1)C(=O)N[C@@H](CC(C)C)C(=O)[C@@]1(C)CO1 [Carfilzomib]", "cell viability of combination": 58.6},
      {"smiles": "CC(Oc1cc(-c2cnn(C3CCNCC3)c2)cnc1N)c1c(Cl)ccc(F)c1Cl", "note": "[(R)-Crizotinib] + CC(C)C[C@H](NC(=O)[C@H](CCc1ccccc1)NC(=O)CN1CCOCC1)C(=O)N[C@@H](Cc1ccccc1)C(=O)N[C@@H](CC(C)C)C(=O)[C@@]1(C)CO1 [Carfilzomib]", "cell viability of combination": 49.1},
      {"smiles": "COc1cccc2c1C(=O)c1c(O)c3c(c(O)c1C2=O)CC(O)(C(=O)CO)CC3OC1CC(N)C(O)C(C)O1.Cl", "note": "(stereo not given) [Epirubicin HCl] + CC(C)C[C@H](NC(=O)[C@H](CCc1ccccc1)NC(=O)CN1CCOCC1)C(=O)N[C@@H](Cc1ccccc1)C(=O)N[C@@H](CC(C)C)C(=O)[C@@]1(C)CO1 [Carfilzomib]", "cell viability of combination": 21},
      {"smiles": "CCCCCOc1ccc(-c2ccc(-c3ccc(C(=O)N[C@H]4C[C@@H](O)[C@@H](O)NC(=O)[C@@H]5[C@@H](O)[C@@H](C)CN5C(=O)[C@H]([C@@H](C)O)NC(=O)[C@H]([C@H](O)[C@@H](O)c5ccc(O)cc5)NC(=O)[C@@H]5C[C@@H](O)CN5C(=O)[C@H]([C@@H](C)O)NC4=O)cc3)cc2)cc1", "note": "[Anidulafungin] + CC(C)C[C@H](NC(=O)[C@H](CCc1ccccc1)NC(=O)CN1CCOCC1)C(=O)N[C@@H](Cc1ccccc1)C(=O)N[C@@H](CC(C)C)C(=O)[C@@]1(C)CO1 [Carfilzomib]", "cell viability of combination": 60},
      {"smiles": "CO[C@@]12[C@H](COC(N)=O)C3=C(C(=O)C(C)=C(N)C3=O)N1C[C@@H]1N[C@@H]12", "note": "[Mitomycin C] + CC(C)C[C@H](NC(=O)[C@H](CCc1ccccc1)NC(=O)CN1CCOCC1)C(=O)N[C@@H](Cc1ccccc1)C(=O)N[C@@H](CC(C)C)C(=O)[C@@]1(C)CO1 [Carfilzomib]", "cell viability of combination": 64},
      {"smiles": "COc1ncc(-c2ccc3nccc(-c4ccnnc4)c3c2)cc1NS(=O)(=O)c1ccc(F)cc1F", "note": "+ CC(C)C[C@H](NC(=O)[C@H](CCc1ccccc1)NC(=O)CN1CCOCC1)C(=O)N[C@@H](Cc1ccccc1)C(=O)N[C@@H](CC(C)C)C(=O)[C@@]1(C)CO1 [Carfilzomib]", "cell viability of combination": 17.6},
      {"smiles": "COC(=O)C1=C(C)NC(C)=C(C(=O)OC2CCCN(Cc3ccccc3)C2)C1c1cccc([N+](=O)[O-])c1.Cl", "note": "(stereo not given) [Benidipine HCl] + CC(C)C[C@H](NC(=O)[C@H](CCc1ccccc1)NC(=O)CN1CCOCC1)C(=O)N[C@@H](Cc1ccccc1)C(=O)N[C@@H](CC(C)C)C(=O)[C@@]1(C)CO1 [Carfilzomib]", "cell viability of combination": 57.7},
      {"smiles": "COC(=O)NC(C(=O)N1CCCC1c1ncc(-c2ccc(-c3ccc(-c4cnc(C5CCCN5C(=O)C(NC(=O)OC)C(C)C)[nH]4)cc3)cc2)[nH]1)C(C)C", "note": "(stereo not given) + CC(C)C[C@H](NC(=O)[C@H](CCc1ccccc1)NC(=O)CN1CCOCC1)C(=O)N[C@@H](Cc1ccccc1)C(=O)N[C@@H](CC(C)C)C(=O)[C@@]1(C)CO1 [Carfilzomib]", "cell viability of combination": 60.4},
      {"smiles": "C#Cc1cccc(Nc2ncnc3cc(OCCOC)c(OCCOC)cc23)c1.Cl", "note": "[Erlotinib Hydrochloride] + CC(C)C[C@H](NC(=O)[C@H](CCc1ccccc1)NC(=O)CN1CCOCC1)C(=O)N[C@@H](Cc1ccccc1)C(=O)N[C@@H](CC(C)C)C(=O)[C@@]1(C)CO1 [Carfilzomib]", "cell viability of combination": 57.4},
      {"smiles": "CC(C)C(=O)OCC(=O)[C@@]12O[C@H](C3CCCCC3)O[C@@H]1C[C@H]1[C@@H]3CCC4=CC(=O)C=C[C@]4(C)[C@H]3[C@@H](O)C[C@@]12C", "note": "[Ciclesonide] + CC(C)C[C@H](NC(=O)[C@H](CCc1ccccc1)NC(=O)CN1CCOCC1)C(=O)N[C@@H](Cc1ccccc1)C(=O)N[C@@H](CC(C)C)C(=O)[C@@]1(C)CO1 [Carfilzomib]", "cell viability of combination": 88.6},
      {"smiles": "Cc1nc(NC(=O)N2CCCC2C(N)=O)sc1-c1ccnc(C(C)(C)C(F)(F)F)c1", "note": "(stereo not given) + CC(C)C[C@H](NC(=O)[C@H](CCc1ccccc1)NC(=O)CN1CCOCC1)C(=O)N[C@@H](Cc1ccccc1)C(=O)N[C@@H](CC(C)C)C(=O)[C@@]1(C)CO1 [Carfilzomib]", "cell viability of combination": 42.3},
      {"smiles": "Clc1ccc(COC(Cn2ccnc2)c2ccc(Cl)cc2Cl)c(Cl)c1.O=[N+]([O-])O", "note": "(stereo not given) [Miconazole Nitrate] + CC(C)C[C@H](NC(=O)[C@H](CCc1ccccc1)NC(=O)CN1CCOCC1)C(=O)N[C@@H](Cc1ccccc1)C(=O)N[C@@H](CC(C)C)C(=O)[C@@]1(C)CO1 [Carfilzomib]", "cell viability of combination": 59.3},
      {"smiles": "O=C(NC1CCN(CCCCC2(C(=O)NCC(F)(F)F)c3ccccc3-c3ccccc32)CC1)c1ccccc1-c1ccc(C(F)(F)F)cc1", "note": "[Lomitapide] + CC(C)C[C@H](NC(=O)[C@H](CCc1ccccc1)NC(=O)CN1CCOCC1)C(=O)N[C@@H](Cc1ccccc1)C(=O)N[C@@H](CC(C)C)C(=O)[C@@]1(C)CO1 [Carfilzomib]", "cell viability of combination": 38.9}
    ]}
  ]
}
